Data reported in the supplement of paper PMC10849652.
Of roughly 7,900 targets only a part is listed; those with a hit were picked by preference. About 0.6% of all pairs of compound and target were hits. A number with no mark means an inactive call.

Columns and labels:
Experiment in all cases: log2 fold change, soluble protein after heating vs DMSO (PISA); higher = thermal stabilisation; K562 cells, 10 uM, 30 min; active = over 0.2 and 3.5 SD of the protein, either way, in both replicates (recomputed)
YAE1 = YAE1 (UniProt Q9NRH1)
Sequence of YAE1 (Q9NRH1 whole entry, looked up): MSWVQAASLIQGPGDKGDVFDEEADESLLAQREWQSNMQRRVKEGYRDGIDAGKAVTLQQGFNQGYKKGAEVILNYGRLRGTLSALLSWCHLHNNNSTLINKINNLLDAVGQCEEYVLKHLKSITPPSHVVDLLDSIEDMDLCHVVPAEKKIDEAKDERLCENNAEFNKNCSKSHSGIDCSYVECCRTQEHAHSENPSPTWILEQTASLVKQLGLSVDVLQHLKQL
In short: (§1)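 K562 cells at 2×10^6 cells/mL were exposed to 10 μM compound for 30 min, then aliquots were heated for 3 min across 48°C-58°C, pooled, and extracted in PBS containing 0.5% NP-40 at 4°C. The supernatant after 21,000xg for 90 min was taken as soluble protein and measured by TMTpro 16plex LC-MS/MS with channel sums equalised. Thermal stability is reported relative to control samples, with values from duplicates. Fold changes are given on a log2 scale.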

YBX1 = YBX1 (UniProt P67809)
Sequence of YBX1 (P67809 whole entry, looked up): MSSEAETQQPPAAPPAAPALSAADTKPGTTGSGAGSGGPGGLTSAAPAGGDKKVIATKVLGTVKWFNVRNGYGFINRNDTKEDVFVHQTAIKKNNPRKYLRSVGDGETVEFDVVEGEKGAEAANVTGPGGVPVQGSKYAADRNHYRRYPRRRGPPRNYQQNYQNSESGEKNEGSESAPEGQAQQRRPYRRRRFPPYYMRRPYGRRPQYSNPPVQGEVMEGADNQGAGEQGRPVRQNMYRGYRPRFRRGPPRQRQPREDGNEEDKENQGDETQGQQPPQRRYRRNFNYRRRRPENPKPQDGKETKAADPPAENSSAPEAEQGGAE
In short: as §1

YIPF4 = YIPF4 (UniProt Q9BSR8)
Sequence of YIPF4 (Q9BSR8 whole entry, looked up): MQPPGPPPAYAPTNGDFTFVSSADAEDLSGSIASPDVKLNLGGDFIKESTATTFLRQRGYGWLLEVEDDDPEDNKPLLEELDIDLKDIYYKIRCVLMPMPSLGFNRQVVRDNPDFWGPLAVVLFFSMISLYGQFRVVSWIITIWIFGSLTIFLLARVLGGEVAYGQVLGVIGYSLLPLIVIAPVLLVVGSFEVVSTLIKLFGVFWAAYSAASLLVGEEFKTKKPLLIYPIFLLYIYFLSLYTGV
In short: as §1

YIPF5 isoform 3 = YIPF5 isoform 3 (UniProt Q969M3)
Sequence of YIPF5 isoform 3 (Q969M3 whole entry, looked up, canonical isoform): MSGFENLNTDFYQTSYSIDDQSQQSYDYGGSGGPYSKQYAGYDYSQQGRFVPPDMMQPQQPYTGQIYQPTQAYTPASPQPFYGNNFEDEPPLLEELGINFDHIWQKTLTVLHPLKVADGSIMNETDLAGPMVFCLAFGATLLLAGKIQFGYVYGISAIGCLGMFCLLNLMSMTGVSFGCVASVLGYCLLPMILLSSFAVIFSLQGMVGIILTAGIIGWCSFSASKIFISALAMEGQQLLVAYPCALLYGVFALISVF
In short: as §1

YIPF6 = YIPF6 (UniProt Q96EC8)
Sequence of YIPF6 (Q96EC8 whole entry, looked up): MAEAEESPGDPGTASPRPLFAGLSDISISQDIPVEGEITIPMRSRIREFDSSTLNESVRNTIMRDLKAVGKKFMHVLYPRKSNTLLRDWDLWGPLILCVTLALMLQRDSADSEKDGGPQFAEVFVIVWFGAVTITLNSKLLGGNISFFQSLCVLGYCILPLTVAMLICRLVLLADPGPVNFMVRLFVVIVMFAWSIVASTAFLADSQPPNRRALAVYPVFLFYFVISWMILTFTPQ
In short: as §1

YLPM1 = YLPM1 (UniProt P49750)
Sequence of YLPM1 (P49750 whole entry, looked up): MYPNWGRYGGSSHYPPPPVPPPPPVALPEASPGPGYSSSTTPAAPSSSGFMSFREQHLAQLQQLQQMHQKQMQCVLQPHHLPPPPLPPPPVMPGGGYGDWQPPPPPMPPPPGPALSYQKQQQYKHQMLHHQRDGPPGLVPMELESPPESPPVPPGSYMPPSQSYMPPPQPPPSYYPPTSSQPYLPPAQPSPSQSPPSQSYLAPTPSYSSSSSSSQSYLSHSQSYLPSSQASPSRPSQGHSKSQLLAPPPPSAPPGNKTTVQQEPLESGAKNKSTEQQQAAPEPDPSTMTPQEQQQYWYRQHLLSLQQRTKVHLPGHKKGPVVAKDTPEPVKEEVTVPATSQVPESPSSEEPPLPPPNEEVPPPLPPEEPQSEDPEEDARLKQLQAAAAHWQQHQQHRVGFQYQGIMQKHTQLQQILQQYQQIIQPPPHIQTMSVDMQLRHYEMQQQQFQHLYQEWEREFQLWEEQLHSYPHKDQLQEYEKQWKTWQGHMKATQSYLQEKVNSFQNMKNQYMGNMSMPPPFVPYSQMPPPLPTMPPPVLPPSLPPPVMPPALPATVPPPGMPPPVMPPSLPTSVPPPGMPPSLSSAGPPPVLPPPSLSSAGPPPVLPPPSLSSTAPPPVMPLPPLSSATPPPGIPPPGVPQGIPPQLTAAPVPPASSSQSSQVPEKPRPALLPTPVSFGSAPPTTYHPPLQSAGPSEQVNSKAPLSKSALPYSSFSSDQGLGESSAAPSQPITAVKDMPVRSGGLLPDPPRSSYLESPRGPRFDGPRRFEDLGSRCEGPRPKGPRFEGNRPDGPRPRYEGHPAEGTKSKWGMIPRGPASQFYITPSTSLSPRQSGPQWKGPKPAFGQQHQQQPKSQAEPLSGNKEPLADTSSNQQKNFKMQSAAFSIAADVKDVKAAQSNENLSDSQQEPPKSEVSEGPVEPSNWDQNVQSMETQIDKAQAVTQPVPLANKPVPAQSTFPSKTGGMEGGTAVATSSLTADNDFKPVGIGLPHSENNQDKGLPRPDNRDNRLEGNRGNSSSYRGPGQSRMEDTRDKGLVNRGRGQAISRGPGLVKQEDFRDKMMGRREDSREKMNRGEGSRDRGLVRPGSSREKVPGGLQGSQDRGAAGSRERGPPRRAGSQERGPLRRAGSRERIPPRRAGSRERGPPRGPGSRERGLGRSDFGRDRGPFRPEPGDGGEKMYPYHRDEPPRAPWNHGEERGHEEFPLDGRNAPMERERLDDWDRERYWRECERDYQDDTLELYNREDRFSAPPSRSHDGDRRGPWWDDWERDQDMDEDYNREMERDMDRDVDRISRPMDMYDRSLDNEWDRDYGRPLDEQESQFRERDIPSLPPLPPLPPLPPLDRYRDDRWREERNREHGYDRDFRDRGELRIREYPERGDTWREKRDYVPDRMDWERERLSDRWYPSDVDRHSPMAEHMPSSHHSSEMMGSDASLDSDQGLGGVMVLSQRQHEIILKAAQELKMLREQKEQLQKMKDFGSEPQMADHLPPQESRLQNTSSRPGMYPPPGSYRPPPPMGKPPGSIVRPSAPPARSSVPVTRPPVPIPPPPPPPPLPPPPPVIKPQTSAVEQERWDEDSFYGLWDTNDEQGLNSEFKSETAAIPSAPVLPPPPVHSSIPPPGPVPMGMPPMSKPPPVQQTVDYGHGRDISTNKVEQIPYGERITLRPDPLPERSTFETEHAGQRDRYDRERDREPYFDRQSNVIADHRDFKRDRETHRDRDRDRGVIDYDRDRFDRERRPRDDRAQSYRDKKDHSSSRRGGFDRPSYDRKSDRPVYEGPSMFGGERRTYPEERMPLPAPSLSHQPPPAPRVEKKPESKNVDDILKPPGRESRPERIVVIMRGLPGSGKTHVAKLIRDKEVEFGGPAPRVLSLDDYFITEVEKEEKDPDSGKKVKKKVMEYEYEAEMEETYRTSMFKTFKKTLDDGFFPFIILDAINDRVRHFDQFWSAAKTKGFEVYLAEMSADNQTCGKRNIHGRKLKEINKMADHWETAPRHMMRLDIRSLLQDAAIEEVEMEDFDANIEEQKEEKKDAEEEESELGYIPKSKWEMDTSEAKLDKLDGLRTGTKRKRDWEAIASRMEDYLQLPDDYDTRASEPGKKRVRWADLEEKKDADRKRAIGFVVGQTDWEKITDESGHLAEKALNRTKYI
In short: as §1

YOD1 = YOD1 (UniProt Q5VVQ6)
In short: as §1

YPEL5 = YPEL5 (UniProt P62699)
Sequence of YPEL5 (P62699 whole entry, looked up): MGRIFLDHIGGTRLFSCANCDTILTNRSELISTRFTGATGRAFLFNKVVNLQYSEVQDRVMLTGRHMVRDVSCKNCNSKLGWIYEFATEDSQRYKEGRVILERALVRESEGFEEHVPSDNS
In short: as §1

YWHAB = YWHAB (UniProt P31946)
In short: as §1

YWHAQ = YWHAQ (UniProt P27348)
In short: as §1

YWHAZ [1] = target: YWHAZ (UniProt P63104)
Sequence of YWHAZ (UniProt P63104) (P63104 whole entry, looked up): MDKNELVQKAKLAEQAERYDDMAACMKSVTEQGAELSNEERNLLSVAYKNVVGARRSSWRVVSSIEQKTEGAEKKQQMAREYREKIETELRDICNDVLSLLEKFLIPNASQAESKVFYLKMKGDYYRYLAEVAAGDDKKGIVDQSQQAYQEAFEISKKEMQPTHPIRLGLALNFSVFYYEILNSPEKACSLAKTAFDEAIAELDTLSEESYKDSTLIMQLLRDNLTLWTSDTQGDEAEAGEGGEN
In short: as §1

YY1 = YY1 (UniProt P25490)
In short: as §1

ZADH2 = ZADH2 (UniProt Q8N4Q0)
Sequence of ZADH2 (Q8N4Q0 whole entry, looked up): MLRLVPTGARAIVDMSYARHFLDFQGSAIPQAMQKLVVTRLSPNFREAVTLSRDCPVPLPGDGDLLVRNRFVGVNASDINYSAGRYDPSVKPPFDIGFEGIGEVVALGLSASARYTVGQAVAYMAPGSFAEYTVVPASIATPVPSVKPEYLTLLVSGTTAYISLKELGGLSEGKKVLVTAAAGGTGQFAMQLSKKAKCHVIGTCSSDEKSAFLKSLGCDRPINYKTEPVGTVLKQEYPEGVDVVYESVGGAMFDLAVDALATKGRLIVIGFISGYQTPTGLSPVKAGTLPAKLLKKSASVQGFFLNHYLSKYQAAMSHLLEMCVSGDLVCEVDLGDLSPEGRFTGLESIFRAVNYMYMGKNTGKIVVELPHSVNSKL
In short: as §1

ZBTB17 isoform 2 = ZBTB17 isoform 2 (UniProt Q13105)
Sequence of ZBTB17 isoform 2 (Q13105 whole entry, looked up, canonical isoform): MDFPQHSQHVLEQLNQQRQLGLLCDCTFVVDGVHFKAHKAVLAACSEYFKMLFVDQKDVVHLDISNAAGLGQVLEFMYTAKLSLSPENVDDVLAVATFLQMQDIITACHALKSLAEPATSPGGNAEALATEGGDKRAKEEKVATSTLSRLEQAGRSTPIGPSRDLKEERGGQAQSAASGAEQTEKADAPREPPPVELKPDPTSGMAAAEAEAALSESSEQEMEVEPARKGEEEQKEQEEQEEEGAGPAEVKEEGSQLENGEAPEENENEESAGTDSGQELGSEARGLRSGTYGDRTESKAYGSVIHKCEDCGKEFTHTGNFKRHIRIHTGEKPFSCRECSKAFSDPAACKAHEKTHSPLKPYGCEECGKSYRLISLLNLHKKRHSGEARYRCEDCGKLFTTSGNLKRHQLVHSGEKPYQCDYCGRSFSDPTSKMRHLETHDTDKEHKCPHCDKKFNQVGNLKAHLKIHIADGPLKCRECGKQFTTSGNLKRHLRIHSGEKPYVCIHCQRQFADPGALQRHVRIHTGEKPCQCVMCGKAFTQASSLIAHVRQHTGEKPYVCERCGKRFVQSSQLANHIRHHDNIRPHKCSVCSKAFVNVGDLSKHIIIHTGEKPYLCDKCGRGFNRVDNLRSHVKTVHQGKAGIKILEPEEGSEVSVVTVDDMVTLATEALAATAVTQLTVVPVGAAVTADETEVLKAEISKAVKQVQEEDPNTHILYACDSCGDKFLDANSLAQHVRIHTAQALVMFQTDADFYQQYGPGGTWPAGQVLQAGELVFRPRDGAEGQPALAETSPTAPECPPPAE
In short: as §1

ZBTB21 = ZBTB21 (UniProt Q9ULJ3)
In short: as §1

ZBTB43 = ZBTB43 (UniProt O43298)
In short: as §1

ZC3H18 = ZC3H18 (UniProt Q86VM9)
In short: as §1

YES1 = YES1 (UniProt P07947)
In short: as §1

YWHAZ [2] = target: YWHAZ (UniProt E7ESK7)
In short: as §1

Q: Which results are given for `CN1CCN(c2nc(C3=C(c4c[nH]c5ccccc45)C(=O)NC3=O)c3ccccc3n2)CC1` [sotrastaurin]?
A: log2 fold change (YAE1): 0.074; log2 fold change (YBX1): 0.016; log2 fold change (YIPF4): 0.113; log2 fold change (YIPF5 isoform 3): 0.034; log2 fold change (YIPF6): -0.648 (active); log2 fold change (YLPM1): 0.021; log2 fold change (YOD1): 0.034; log2 fold change (YPEL5): -0.102; log2 fold change (YWHAB): 0.031; log2 fold change (YWHAQ): -0.043; log2 fold change (YWHAZ [1]): -0.01; log2 fold change (YY1): -0.092; log2 fold change (ZADH2): -0.015; log2 fold change (ZBTB17 isoform 2): 0.03; log2 fold change (ZBTB21): 0.022; log2 fold change (ZBTB43): 0.027; log2 fold change (ZC3H18): -0.11

Q: Which results are given for `Cc1nc(Nc2n[nH]c3c2CN(C(=O)N[C@H](CN(C)C)c2ccccc2)C3(C)C)c2sccc2n1`?
A: log2 fold change (YAE1): 0.104; log2 fold change (YBX1): 0.149; log2 fold change (YES1): -0.746 (active); log2 fold change (YIPF4): 0.004; log2 fold change (YIPF5 isoform 3): 0.016; log2 fold change (YIPF6): -0.042; log2 fold change (YLPM1): -0.075; log2 fold change (YOD1): -0.089; log2 fold change (YPEL5): -0.118; log2 fold change (YWHAB): -0.002; log2 fold change (YWHAQ): -0.033; log2 fold change (YWHAZ [1]): -0.015; log2 fold change (YY1): -0.304 (active); log2 fold change (ZADH2): -0.127; log2 fold change (ZBTB21): -0.093; log2 fold change (ZBTB43): 0.043; log2 fold change (ZC3H18): -0.145

Q: For `CC[C@H](C)n1cc(C)c2c(C(=O)NCc3c(C)cc(C)[nH]c3=O)cc(-c3ccc(N4CCNCC4)nc3)cc21`, which log2 fold change (YAE1) is on record?
A: Its log2 fold change is 0.02.

Q: What about the log2 fold change (YBX1) of the same molecule?
A: The log2 fold change was -0.063.

Q: What about the log2 fold change (YES1) of the same molecule?
A: Its log2 fold change is 0.112.

Q: And the log2 fold change (YIPF4)?
A: Its log2 fold change is -0.016.

Q: And the log2 fold change (YIPF5 isoform 3)?
A: Its log2 fold change is -0.041.

Q: What about the log2 fold change (YIPF6) of the same molecule?
A: Its log2 fold change is -0.039.

Q: And the log2 fold change (YLPM1)?
A: Its log2 fold change is 0.067.

Q: And the log2 fold change (YOD1)?
A: The log2 fold change was 0.081.

Q: And the log2 fold change (YPEL5)?
A: Its log2 fold change is 0.109.

Q: What about the log2 fold change (YWHAB) of the same molecule?
A: Its log2 fold change is 0.009.

Q: What about the log2 fold change (YWHAQ) of the same molecule?
A: The log2 fold change was 0.072.

Q: And the log2 fold change (YWHAZ [1])?
A: Its log2 fold change is 0.008.

Q: And the log2 fold change (YY1)?
A: Its log2 fold change is 0.061.

Q: And the log2 fold change (ZADH2)?
A: Its log2 fold change is 0.526 (active).

Q: What about the log2 fold change (ZBTB21) of the same molecule?
A: Its log2 fold change is 0.059.

Q: What about the log2 fold change (ZBTB43) of the same molecule?
A: The log2 fold change was -0.187.

Q: And the log2 fold change (ZC3H18)?
A: Its log2 fold change is 0.032.

Q: `Cc1cccc(CC(=O)N2CCc3c2ccc(-c2cn(C)c4ncnc(N)c24)c3F)n1` was tested. Which log2 fold change (YAE1) did it give?
A: The log2 fold change was 0.008.

Q: And the log2 fold change (YBX1)?
A: Its log2 fold change is -0.024.

Q: And the log2 fold change (YES1)?
A: The log2 fold change was 0.007.

Q: And the log2 fold change (YIPF4)?
A: Its log2 fold change is -0.042.

Q: What about the log2 fold change (YIPF5 isoform 3) of the same molecule?
A: Its log2 fold change is 0.06.

Q: And the log2 fold change (YIPF6)?
A: Its log2 fold change is -0.006.

Q: What about the log2 fold change (YLPM1) of the same molecule?
A: Its log2 fold change is -0.05.

Q: And the log2 fold change (YOD1)?
A: The log2 fold change was 0.041.

Q: And the log2 fold change (YPEL5)?
A: Its log2 fold change is 0.198.

Q: What about the log2 fold change (YWHAB) of the same molecule?
A: The log2 fold change was -0.058.

Q: And the log2 fold change (YWHAQ)?
A: Its log2 fold change is 0.694 (active).

Q: What about the log2 fold change (YWHAZ [1]) of the same molecule?
A: The log2 fold change was 0.029.

Q: What about the log2 fold change (YY1) of the same molecule?
A: Its log2 fold change is 0.003.

Q: What about the log2 fold change (ZADH2) of the same molecule?
A: Its log2 fold change is -0.041.

Q: And the log2 fold change (ZBTB21)?
A: The log2 fold change was 0.016.

Q: And the log2 fold change (ZBTB43)?
A: Its log2 fold change is -0.025.

Q: What about the log2 fold change (ZC3H18) of the same molecule?
A: The log2 fold change was -0.063.

Q: Which results are given for `CC(C)c1cnn2c(NCc3ccccc3)cc(NCCCCCCN)nc12`?
A: log2 fold change (YAE1): 0.057; log2 fold change (YBX1): 0.038; log2 fold change (YES1): 0; log2 fold change (YIPF4): -0.032; log2 fold change (YIPF5 isoform 3): 0.008; log2 fold change (YIPF6): -0.044; log2 fold change (YLPM1): -0.086; log2 fold change (YOD1): -0.153; log2 fold change (YPEL5): -0.083; log2 fold change (YWHAB): 0.014; log2 fold change (YWHAQ): -0.026; log2 fold change (YWHAZ [1]): 0.052; log2 fold change (YY1): -0.24 (active); log2 fold change (ZADH2): -0.019; log2 fold change (ZBTB17 isoform 2): 0.054; log2 fold change (ZBTB21): -0.027; log2 fold change (ZBTB43): 0.138; log2 fold change (ZC3H18): -0.122

Q: Which log2 fold change (YAE1) does the source give for `NCC(=O)Nc1ccc(-n2nc(C(F)(F)F)cc2-c2ccc3c(ccc4ccccc43)c2)cc1` here?
A: Its log2 fold change is -0.011.

Q: What about the log2 fold change (YBX1) of the same molecule?
A: Its log2 fold change is 0.055.

Q: What about the log2 fold change (YES1) of the same molecule?
A: The log2 fold change was 0.001.

Q: And the log2 fold change (YIPF4)?
A: Its log2 fold change is -0.004.

Q: What about the log2 fold change (YIPF5 isoform 3) of the same molecule?
A: The log2 fold change was 0.021.

Q: And the log2 fold change (YIPF6)?
A: Its log2 fold change is 0.071.

Q: What about the log2 fold change (YLPM1) of the same molecule?
A: Its log2 fold change is -0.069.

Q: And the log2 fold change (YOD1)?
A: Its log2 fold change is -0.015.

Q: What about the log2 fold change (YPEL5) of the same molecule?
A: The log2 fold change was 0.129.

Q: What about the log2 fold change (YWHAB) of the same molecule?
A: The log2 fold change was -0.007.

Q: What about the log2 fold change (YWHAQ) of the same molecule?
A: The log2 fold change was 0.457.

Q: What about the log2 fold change (YWHAZ [1]) of the same molecule?
A: Its log2 fold change is 0.084.

Q: And the log2 fold change (YY1)?
A: The log2 fold change was -0.009.

Q: What about the log2 fold change (ZADH2) of the same molecule?
A: The log2 fold change was 0.017.

Q: And the log2 fold change (ZBTB21)?
A: Its log2 fold change is -0.042.

Q: What about the log2 fold change (ZBTB43) of the same molecule?
A: Its log2 fold change is 0.

Q: What about the log2 fold change (ZC3H18) of the same molecule?
A: Its log2 fold change is -0.012.

Q: `CCCS(=O)(=O)Nc1ccc(F)c(C(=O)c2c[nH]c3ncc(-c4ccc(Cl)cc4)cc23)c1F` [vemurafenib] was tested. Which log2 fold change (YAE1) did it give?
A: Its log2 fold change is 0.019.

Q: And the log2 fold change (YBX1)?
A: The log2 fold change was -0.12.

Q: What about the log2 fold change (YES1) of the same molecule?
A: Its log2 fold change is -0.159.

Q: What about the log2 fold change (YIPF4) of the same molecule?
A: Its log2 fold change is 0.03.

Q: What about the log2 fold change (YIPF5 isoform 3) of the same molecule?
A: Its log2 fold change is -0.021.

Q: And the log2 fold change (YIPF6)?
A: Its log2 fold change is -0.15.

Q: And the log2 fold change (YLPM1)?
A: The log2 fold change was 0.017.

Q: And the log2 fold change (YOD1)?
A: Its log2 fold change is -0.001.

Q: What about the log2 fold change (YPEL5) of the same molecule?
A: The log2 fold change was -0.068.

Q: What about the log2 fold change (YWHAB) of the same molecule?
A: Its log2 fold change is 0.021.

Q: What about the log2 fold change (YWHAQ) of the same molecule?
A: Its log2 fold change is 0.284.

Q: And the log2 fold change (YWHAZ [1])?
A: The log2 fold change was 0.037.

Q: What about the log2 fold change (YY1) of the same molecule?
A: The log2 fold change was 0.03.

Q: And the log2 fold change (ZADH2)?
A: The log2 fold change was 0.

Q: What about the log2 fold change (ZBTB21) of the same molecule?
A: The log2 fold change was -0.032.

Q: What about the log2 fold change (ZBTB43) of the same molecule?
A: Its log2 fold change is 0.044.

Q: And the log2 fold change (ZC3H18)?
A: Its log2 fold change is -0.025.

Q: Which results are given for `Cc1ccc2c(=O)c3ccccc3n(CCCN)c2c1C`?
A: log2 fold change (YAE1): 0.022; log2 fold change (YBX1): -0.637 (active); log2 fold change (YES1): 0.043; log2 fold change (YIPF4): 0.215; log2 fold change (YIPF5 isoform 3): -0.006; log2 fold change (YIPF6): 0.145; log2 fold change (YLPM1): 0.023; log2 fold change (YOD1): 0.063; log2 fold change (YWHAB): -0.072; log2 fold change (YWHAQ): -0.055; log2 fold change (YWHAZ [2]): 0.029; log2 fold change (YWHAZ [1]): -0.009; log2 fold change (YY1): -0.433 (active); log2 fold change (ZADH2): 0.038; log2 fold change (ZBTB17 isoform 2): 1.05 (active); log2 fold change (ZBTB21): -0.183; log2 fold change (ZBTB43): -1.06 (active); log2 fold change (ZC3H18): -0.612 (active)
